The results in this text go back to the supplement of paper PMC10646978.

Molecules are shown by their SMILES. ± gives the standard deviation.

What all share (conditions): modulator concentration 10 µM
In test [1] the test system is RAW-Dual (murine macrophage reporter line). Put plainly: NF-kB reporter (SEAP) activity fold change vs agonist alone; higher = enhanced NF-kB activity. The procedure, abridged:
(§1)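 In 384-well plates holding 50 000 RAW-Dual murine macrophage reporter cells per well, compound at 10 μM final was pre-incubated for 1 hour at 37 °C, after which a PRR agonist was added overnight. Supernatant SEAP read with QUANTI-Blue at 620 nm absorbance reported NF-κB, and Lucia luciferase read with QUANTI-Luc luminescence reported IRF. Fold change values come from dividing each reporter signal by the mean of agonist-only control wells on the same plate, averaged over replicate plates with propagated errors.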

For test [2] the test system is unchanged. In words: IRF reporter (Lucia luciferase) activity fold change vs agonist alone; higher = enhanced IRF activity. The procedure, abridged: as §1
Test [3] has the same test system. Put plainly: viability score (confluency relative to resting cells, overnight) (fraction); higher = more viable, active = viable (0.7 or more). The procedure, abridged: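 Compound was added at a final 10 μM to RAW-Dual macrophages in 384-well plates and left overnight. Confluency was imaged with IncuCyte, and two masks were generated in IncuCyte software over all imaged wells. Each viability score is confluency relative to resting cells, and a compound met the cutoff only when both masks were above 70% of resting cells.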

[4] abbreviates: agonist: CpG ODN 1826 0.5 ug/mL.

With `COc1ccc(-c2oc(N=Cc3ccccc3O)c(C#N)c2-c2ccc(OC)cc2)cc1`, the results for the NF-kB reporter in test [1] (setting [4]), in test [1] (agonist: LPS 0.1 ug/mL) and in test [1] (agonist: MPLA […]) were 0.895 ± 0.075, 1.21 ± 0.079 and 0.997 ± 0.035, respectively. For the same compound, the results for the IRF reporter in test [2] (agonist: 3'3'-cGAMP 10 ug/mL), in test [2] (agonist: LPS 0.1 ug/mL) and in test [2] (agonist: MPLA […]) were 0.921 ± 0.2, 1.05 ± 0.089 and 1.12 ± 0.18, respectively. Moreover, the viability score in test [3] is 1 (active).

Turning to `Br.O=S(=O)(c1ccc(-c2csc(Nc3ccc(Cl)cc3)n2)cc1)N1CCCC1`, the figures for the NF-kB reporter in test [1] (setting [4]), in test [1] (agonist: LPS 0.1 ug/mL) and in test [1] (agonist: MPLA […]) were 0.941 ± 0.15, 1.04 ± 0.13 and 0.869 ± 0.069, respectively. Further, the IRF reporter was 0.885 ± 0.026 in test [2] (agonist: 3'3'-cGAMP 10 ug/mL), 1.19 ± 0.17 in test [2] (agonist: LPS 0.1 ug/mL) and 1.48 ± 0.28 in test [2] (agonist: MPLA […]). In test [3], the viability score was 0.991 (active).

For the compound `CN(C)CCCN1c2ccccc2Sc2ccc(Cl)cc21` [Prestw-64], the NF-kB reporter in test [1] (setting [4]) is 0.227 ± 0.066; in test [1] (agonist: LPS 0.1 ug/mL) it was 1.1 ± 0.059; in test [1] (agonist: MPLA […]) it was 1.94 ± 0.12. Also, the figures for the IRF reporter in test [2] (agonist: 3'3'-cGAMP 10 ug/mL), in test [2] (agonist: LPS 0.1 ug/mL) and in test [2] (agonist: MPLA […]) were 0.71 ± 0.037, 2.26 ± 0.33 and 2.24 ± 0.35, respectively. In test [3], the viability score was 0.634 (inactive).

As to `CC1CC(OC(=O)C(O)c2ccccc2)CC(C)(C)N1C` (stereo not drawn) [Prestw-794], the figures for the NF-kB reporter in test [1] (setting [4]), in test [1] (agonist: LPS 0.1 ug/mL) and in test [1] (agonist: MPLA […]) were 1.07 ± 0.17, 1.25 ± 0.12 and 1.02 ± 0.08, respectively. Moreover, the results for the IRF reporter in test [2] (agonist: 3'3'-cGAMP 10 ug/mL), in test [2] (agonist: LPS 0.1 ug/mL) and in test [2] (agonist: MPLA […]) were 0.97 ± 0.027, 1.09 ± 0.2 and 1.22 ± 0.15, respectively. Further, the viability score in test [3] is 1 (active).

On to `CCCCC1=NC2(CCCC2)C(=O)N1Cc1ccc(-c2ccccc2-c2nnn[nH]2)cc1` [Prestw-1736], for which the NF-kB reporter in test [1] (setting [4]) amounted to 1.21 ± 0.29; in test [1] (agonist: LPS 0.1 ug/mL) it was 0.96 ± 0.057; in test [1] (agonist: MPLA […]), 0.952 ± 0.087. Also, the IRF reporter in test [2] (agonist: 3'3'-cGAMP 10 ug/mL) is 0.943 ± 0.034; in test [2] (agonist: LPS 0.1 ug/mL) it was 1.22 ± 0.19; in test [2] (agonist: MPLA […]), 1.06 ± 0.18. For the same compound, the viability score in test [3] is 1 (active).

Turning to `Cl.OC(CC#CCN1CCCC1)(c1ccccc1)c1ccccc1`, the NF-kB reporter stood at 0.726 ± 0.13 in test [1] (setting [4]), 1.08 ± 0.086 in test [1] (agonist: LPS 0.1 ug/mL) and 0.967 ± 0.074 in test [1] (agonist: MPLA […]). In addition, the IRF reporter in test [2] (agonist: 3'3'-cGAMP 10 ug/mL) was determined as 0.748 ± 0.019; in test [2] (agonist: LPS 0.1 ug/mL), 1.28 ± 0.15; in test [2] (agonist: MPLA […]) it was 1.42 ± 0.17. Further, the viability score in test [3] is 0.597 (inactive).

As for `CC#CCn1c(N2CCCC(N)C2)nc2c1c(=O)n(Cc1nc(C)c3ccccc3n1)c(=O)n2C` (stereo not drawn), the results for the NF-kB reporter in test [1] (setting [4]), in test [1] (agonist: LPS 0.1 ug/mL) and in test [1] (agonist: MPLA […]) were 0.931 ± 0.24, 1.08 ± 0.085 and 0.972 ± 0.065, respectively. Further, the IRF reporter in test [2] (agonist: 3'3'-cGAMP 10 ug/mL) came to 0.925 ± 0.033; in test [2] (agonist: LPS 0.1 ug/mL) it was 1.23 ± 0.15; in test [2] (agonist: MPLA […]) it was 1.39 ± 0.13. The viability score in test [3] was 0.988 (active).

As for `CCN1C(=O)C(=Cc2c[nH]c3ccccc23)SC1=S`, the figures for the NF-kB reporter in test [1] (setting [4]), in test [1] (agonist: LPS 0.1 ug/mL) and in test [1] (agonist: MPLA […]) were 0.67 ± 0.075, 0.994 ± 0.081 and 0.868 ± 0.033, respectively. The IRF reporter in test [2] (agonist: 3'3'-cGAMP 10 ug/mL) turned out to be 0.813 ± 0.16; in test [2] (agonist: LPS 0.1 ug/mL) it was 1.02 ± 0.084; in test [2] (agonist: MPLA […]), 1.36 ± 0.18. In addition, in test [3], the viability score is 0.804 (active).

With `Cn1c(=O)c2c(ncn2CC(=O)O)n(C)c1=O` [Prestw-1507], the NF-kB reporter in test [1] (setting [4]) turned out to be 0.918 ± 0.25; in test [1] (agonist: LPS 0.1 ug/mL), 1.19 ± 0.12; in test [1] (agonist: MPLA […]) it was 1.04 ± 0.086. Further, the IRF reporter was determined as 0.945 ± 0.053 in test [2] (agonist: 3'3'-cGAMP 10 ug/mL), 0.96 ± 0.099 in test [2] (agonist: LPS 0.1 ug/mL) and 1.17 ± 0.15 in test [2] (agonist: MPLA […]). For the same compound, the viability score in test [3] was 0.992 (active).

For `CN1CCN(C2=C(Cl)C(=O)N(c3cccc(Cl)c3)C2=O)CC1`, the NF-kB reporter in test [1] (setting [4]) stood at 1.09 ± 0.079; in test [1] (agonist: LPS 0.1 ug/mL), 0.914 ± 0.099; in test [1] (agonist: MPLA […]), 1.01 ± 0.03. For the same compound, the IRF reporter in test [2] (agonist: 3'3'-cGAMP 10 ug/mL) amounted to 0.465 ± 0.022; in test [2] (agonist: LPS 0.1 ug/mL) it was 0.972 ± 0.053; in test [2] (agonist: MPLA […]) it was 0.974 ± 0.096. For the same compound, in test [3], the viability score is 0.993 (active).

Regarding `Cc1cccc(NC(=O)Cc2nnc(NC(=O)Nc3ccc(F)cc3)s2)c1`, the NF-kB reporter in test [1] (setting [4]) was 1.02 ± 0.11; in test [1] (agonist: LPS 0.1 ug/mL), 1.03 ± 0.059; in test [1] (agonist: MPLA […]), 0.917 ± 0.055. Also, the IRF reporter turned out to be 1 ± 0.051 in test [2] (agonist: 3'3'-cGAMP 10 ug/mL), 1.53 ± 0.12 in test [2] (agonist: LPS 0.1 ug/mL) and 1.11 ± 0.15 in test [2] (agonist: MPLA […]). Besides, the viability score in test [3] is 1.01 (active).

With `COc1ccc(CNCc2cccc3ccccc23)cc1`, the NF-kB reporter in test [1] (setting [4]) amounted to 0.715 ± 0.12; in test [1] (agonist: LPS 0.1 ug/mL), 1.06 ± 0.1; in test [1] (agonist: MPLA […]), 1.15 ± 0.11. Moreover, the IRF reporter was found to be 0.877 ± 0.035 in test [2] (agonist: 3'3'-cGAMP 10 ug/mL), 0.945 ± 0.1 in test [2] (agonist: LPS 0.1 ug/mL) and 1.31 ± 0.14 in test [2] (agonist: MPLA […]). The viability score in test [3] is 0.967 (active).

Consider `O=C(NC1CC2CCC1C2)c1ccccc1` (stereo not drawn), for which the NF-kB reporter in test [1] (setting [4]) was 0.907 ± 0.09; in test [1] (agonist: LPS 0.1 ug/mL), 0.994 ± 0.081; in test [1] (agonist: MPLA […]), 0.972 ± 0.046. Besides, the IRF reporter in test [2] (agonist: 3'3'-cGAMP 10 ug/mL) is 1.02 ± 0.11; in test [2] (agonist: LPS 0.1 ug/mL) it was 1.01 ± 0.13; in test [2] (agonist: MPLA […]) it was 0.869 ± 0.15. In addition, the viability score in test [3] is 0.995 (active).

With `CC(=Cc1ccccc1)CN1CC(C)OC(C)C1` (stereo not drawn), the NF-kB reporter was found to be 0.788 ± 0.063 in test [1] (setting [4]), 0.788 ± 0.05 in test [1] (agonist: LPS 0.1 ug/mL) and 1.04 ± 0.12 in test [1] (agonist: MPLA […]). In addition, the values for the IRF reporter in test [2] (agonist: 3'3'-cGAMP 10 ug/mL), in test [2] (agonist: LPS 0.1 ug/mL) and in test [2] (agonist: MPLA […]) were 0.933 ± 0.044, 1.28 ± 0.074 and 1.47 ± 0.17, respectively. In addition, in test [3], the viability score is 0.956 (active).
